From PubChem BioAssay (Tox21)
Inconclusive results are not listed. Active and inactive are the calls of the source. Unless noted, calls follow the shape of the dose curve; as a rule, active = well fitted curve in the direction sought with a large enough effect in the repeat runs; inconclusive = weak or mixed curves; inactive = no such curve, though single readings can be large; an effect the other way counts as inactive or inconclusive.

Experiments:
[1] = A CellTox Green Cytotoxicity Assay to monitor cytotoxicity in HepG2 cells - 8 hour (AID 1224890); also: nearly all actives have a fitted effect of over 45% in size
Method in brief: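 HepG2, 600 cells/well premixed w/ CellTox Green; 5 h settle, 37 C/5% CO2; pintool cpd add (DMSO); 37 C, 40 h; fluorescence read at 0, 8, 16, 24, 32, 40 h.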

[2] = qHTS assay to identify small molecule antagonists of the androgen receptor (AR) signaling pathway using the MDA cell line in the presence of 0.5 nM R1881 - cell viability counter screen (AID 1259242); also: nearly all actives have a fitted effect of over 45% in size
Method in brief: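 Live-cell protease fluorescence, CellTiter-Fluor, 30 min at 37C. Cells: MDA-kb2, 3,000/well, preincubated 5 hr. Compounds plus 0.5 nM R1881 final, 16 hr, 37C, 0% CO2.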

[3] = target: Androgen receptor (Homo sapiens) (UniProt P10275); experiment: qHTS assay to identify small molecule antagonists of the androgen receptor (AR) signaling pathway using the MDA cell line in the presence of 0.5 nM R1881 (AID 1259243); also: nearly all actives have a fitted effect of over 50% in size
Chain of Androgen receptor (Homo sapiens) (P10275 whole entry, looked up): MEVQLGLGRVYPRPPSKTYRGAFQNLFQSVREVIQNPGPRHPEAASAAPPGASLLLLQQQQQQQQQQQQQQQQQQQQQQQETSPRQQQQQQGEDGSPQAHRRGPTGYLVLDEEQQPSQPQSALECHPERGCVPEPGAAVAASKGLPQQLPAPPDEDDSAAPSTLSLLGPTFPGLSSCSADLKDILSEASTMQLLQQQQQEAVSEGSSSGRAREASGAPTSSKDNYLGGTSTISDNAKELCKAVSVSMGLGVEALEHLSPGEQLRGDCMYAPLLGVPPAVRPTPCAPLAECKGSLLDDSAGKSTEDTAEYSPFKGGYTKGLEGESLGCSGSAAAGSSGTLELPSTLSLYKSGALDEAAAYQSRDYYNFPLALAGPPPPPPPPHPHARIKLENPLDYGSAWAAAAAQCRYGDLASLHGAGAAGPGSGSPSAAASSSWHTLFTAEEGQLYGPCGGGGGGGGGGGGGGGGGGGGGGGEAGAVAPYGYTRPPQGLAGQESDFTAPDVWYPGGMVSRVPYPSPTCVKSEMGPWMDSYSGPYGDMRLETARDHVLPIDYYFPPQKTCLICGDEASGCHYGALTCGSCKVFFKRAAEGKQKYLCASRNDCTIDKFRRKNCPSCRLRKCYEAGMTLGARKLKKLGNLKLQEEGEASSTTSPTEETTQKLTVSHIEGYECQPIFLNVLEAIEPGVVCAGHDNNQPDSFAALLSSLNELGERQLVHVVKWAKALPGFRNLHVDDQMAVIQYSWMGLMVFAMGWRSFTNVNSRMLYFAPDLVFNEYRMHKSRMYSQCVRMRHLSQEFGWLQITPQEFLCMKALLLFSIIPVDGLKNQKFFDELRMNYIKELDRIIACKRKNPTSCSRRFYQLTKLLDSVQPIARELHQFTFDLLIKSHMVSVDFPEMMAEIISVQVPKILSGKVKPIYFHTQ
Method in brief: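 MDA-kb2, MMTV-luc (AR/GR elements); 3,000 cells/well; cpd + 0.5 nM R1881 final; 16 hr 37C, 0% CO2; ONE-Glo 30 min RT; luminescence.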

[4] = target: Estrogen receptor (Homo sapiens) (UniProt P03372); experiment: qHTS assay to identify small molecule antagonists of the estrogen receptor alpha (ER-alpha) signaling pathway using the BG1 cell line in the presence of 0.1 nM 17-beta-estradiol (AID 1259244); also: nearly all actives have a fitted effect of over 50% in size
Chain of Estrogen receptor (Homo sapiens) (P03372 whole entry, looked up): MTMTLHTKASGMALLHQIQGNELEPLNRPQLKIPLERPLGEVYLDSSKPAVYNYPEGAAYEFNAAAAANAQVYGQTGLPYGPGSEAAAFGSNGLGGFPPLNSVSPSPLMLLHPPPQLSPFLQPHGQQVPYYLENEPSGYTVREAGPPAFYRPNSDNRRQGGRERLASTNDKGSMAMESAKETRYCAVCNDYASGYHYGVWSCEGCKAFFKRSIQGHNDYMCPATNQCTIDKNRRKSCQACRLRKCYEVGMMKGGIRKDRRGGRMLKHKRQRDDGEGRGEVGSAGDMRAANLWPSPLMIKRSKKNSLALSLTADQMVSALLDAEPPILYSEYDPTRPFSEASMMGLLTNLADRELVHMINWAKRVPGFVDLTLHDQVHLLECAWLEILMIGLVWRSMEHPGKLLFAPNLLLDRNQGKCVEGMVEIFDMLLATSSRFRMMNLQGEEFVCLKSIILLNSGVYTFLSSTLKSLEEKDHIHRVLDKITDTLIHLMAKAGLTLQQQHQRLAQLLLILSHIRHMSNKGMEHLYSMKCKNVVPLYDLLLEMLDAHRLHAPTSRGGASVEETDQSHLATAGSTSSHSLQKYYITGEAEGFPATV
Method in brief: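 Luminescence after ONE-Glo (30 min, room temperature) measured ERE-luciferase activity in VM7Luc4E2 cells treated 22 h with compound and 0.1 nM final 17beta-estradiol as stimulator.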

[5] = qHTS assay to identify small molecule HDAC inhibitors (AID 1259364);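 also: wild-type HCT-116 cells with endogenous class I/II HDAC activity; top concentration of the series differs between compounds; nearly all actives have a fitted effect of over 45% in size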
Method in brief: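 HCT-116 (wild type), 1,500 cells/well, overnight; compound 2 hr 37C 5% CO2; HDAC-Glo I/II reagent 30 min RT; luminescence readout.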

[6] = qHTS assay to identify small molecule HDAC inhibitors - cell viability counter screen (AID 1259365); also: series mostly up to about 92 µM; nearly all actives have a fitted effect of over 50% in size
Method in brief: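 Wild-type HCT-116 cells were seeded at 1,500 per well, incubated overnight at 37 C, then exposed to compounds in DMSO for 2hr. Viability was read by CellTiter-Glo luminescence after 30min at room temperature.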

[7] = qHTS assay to identify small molecule agonists of the sonic hedgehog signaling (Shh) pathway - cell viability counter screen (AID 1259366); also: nearly all actives have a fitted effect of over 50% in size
Method in brief: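 NIH/3T3-derived 3T3 Gli1-Luc cells (stable Gli1-responsive firefly luciferase reporter) were seeded, rested 4 hr at 37 C/5% CO2, then exposed to compounds in DMSO for 24 hr; viability was read by CellTiter-Fluor fluorescence in the same wells.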

[8] = qHTS assay to identify small molecule antagonists of the sonic hedgehog signaling (Shh) pathway - cell viability counter screen (AID 1259367); also: nearly all actives have a fitted effect of over 55% in size
Method in brief: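 Tox21 library chemicals were tested on a Gli1-Luc NIH/3T3 clone (2,000 cells/well) stimulated by conditioned medium; viability was quantified as fluorescence from CellTiter-Fluor reagent added at 23 hr.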

[9] = qHTS assay to identify small molecule agonists of the sonic hedgehog signaling (Shh) pathway (AID 1259368; calls by dose curve; also: series mostly up to about 92 µM; nearly all actives have a fitted effect of over 15% in size)
Method in brief: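 Read-out: firefly luciferase luminescence from a Gli1 response element reporter stably integrated in NIH/3T3-derived 3T3Gli1-Luc cells, measured 30 min at room temperature after reagent addition. Compound exposure lasted 24 hr at 37 C, 5% CO2.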

[10] = qHTS assay to identify small molecule antagonists of the sonic hedgehog signaling (Shh) pathway (AID 1259369; calls by dose curve; also: nearly all actives have a fitted effect of over 45% in size; also: potency is read from the fitted curve at half-maximal effect)
Method in brief: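 Luminescence readout: firefly Luc under Gli1 response element in 3T3Gli1-Luc cells (NIH/3T3 clone). Antagonist mode, stimulation by conditioned medium; compound exposure 24hr at 37 C, 5% CO2.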

[11] = target: Estrogen receptor beta (Homo sapiens) (UniProt Q92731); experiment: qHTS assay to identify small molecule agonists of the estrogen receptor beta (ER-beta) signaling pathway (AID 1259377; active = well fitted activation curve with a large enough effect in the signal ratio in the repeat runs, not every such curve was filed as active; the % refers to the signal ratio)
Chain of Estrogen receptor beta (Homo sapiens) (Q92731 whole entry, looked up): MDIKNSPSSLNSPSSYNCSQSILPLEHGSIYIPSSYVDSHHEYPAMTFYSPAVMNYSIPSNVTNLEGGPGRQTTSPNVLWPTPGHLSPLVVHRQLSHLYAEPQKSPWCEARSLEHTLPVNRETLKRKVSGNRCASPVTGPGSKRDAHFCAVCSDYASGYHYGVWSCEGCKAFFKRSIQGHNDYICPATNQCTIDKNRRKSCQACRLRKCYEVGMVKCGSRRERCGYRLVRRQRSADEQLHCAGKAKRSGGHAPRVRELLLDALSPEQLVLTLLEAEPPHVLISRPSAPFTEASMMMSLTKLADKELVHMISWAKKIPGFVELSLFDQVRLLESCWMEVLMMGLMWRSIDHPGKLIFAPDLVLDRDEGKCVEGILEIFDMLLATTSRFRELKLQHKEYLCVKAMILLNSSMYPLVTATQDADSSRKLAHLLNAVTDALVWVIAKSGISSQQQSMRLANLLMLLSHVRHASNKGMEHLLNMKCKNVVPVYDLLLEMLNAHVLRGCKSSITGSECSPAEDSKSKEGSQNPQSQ
Method in brief: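 ER-beta-UAS-bla HEK293T (GripTite) cells carrying a UAS-driven beta-lactamase reporter, in medium with 2% charcoal-stripped FBS, were exposed to compounds for 16 hr at 37C; LiveBLAzer B/G FRET substrate was then added and fluorescence read after 2 hours at room temperature.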

[12] = target: Estrogen receptor beta (Homo sapiens) (UniProt Q92731); experiment: qHTS assay to identify small molecule antagonists of the estrogen receptor beta (ER-beta) signaling pathway (AID 1259378; active = well fitted inhibition curve with a large enough effect in the signal ratio in the repeat runs, not every such curve was filed as active; the % refers to the signal ratio)
Method in brief: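 ER-beta-UAS-bla HEK293T cells in 2% charcoal-stripped FBS medium treated with compound plus 1nM final 17-beta-estradiol for 16 hr at 37C. Beta-lactamase reporter read by FRET substrate fluorescence after 2 hours at room temperature.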

[13] = qHTS assay to identify small molecule agonists of the androgen receptor (AR) signaling pathway in the presence of an antagonist - cell viability counter screen (AID 1259379);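 also: MDA-kb2 human breast cancer cells carrying an MMTV luciferase reporter; series mostly up to about 92 µM; nearly all actives have a fitted effect of over 25% in size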
Method in brief: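 Viability counter screen: CellTiter-Fluor fluorescence, measured in the same wells as the luciferase read-out. MDA-kb2 cells, 3,000/well, with nilutamide at 3.0uM final and compounds at 15 concentrations, 16 hr at 37C, 0% CO2.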

[14] = qHTS assay to identify small molecule agonists of the estrogen receptor beta (ER-beta) signaling pathway - cell viability counter screen (AID 1259380); also: nearly all actives have a fitted effect of over 30% in size
Method in brief: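 Luminescence read-out (CellTiter-Glo, 30 min, room temp) taken in the same wells as the beta-lactamase reporter assay; ER-beta-UAS-bla HEK293T cells exposed to DMSO-dissolved compounds for 16 hr at 37C in 2% charcoal-stripped FBS medium.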

[15] = target: Androgen receptor (Homo sapiens) (UniProt P10275); experiment: qHTS assay to identify small molecule agonists of the androgen receptor (AR) signaling pathway in the presence of an antagonist (AID 1259381; calls by dose curve; also: nearly all actives have a fitted effect of over 15% in size)
Method in brief: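 Luciferase read-out (ONE-Glo, 30min room temperature) in MDA-kb2 MMTV-reporter cells; agonist mode run in presence of AR antagonist nilutamide, 3.0uM final. Compounds tested as 15-point series, 16hr exposure at 37C, 0% CO2.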

[16] = qHTS assay to identify small molecule antagonists of the estrogen receptor beta (ER-beta) signaling pathway - cell viability counter screen (AID 1259382); also: series mostly up to about 92 µM; nearly all actives have a fitted effect of over 55% in size
Method in brief: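 Luminescent ATP read-out (CellTiter-Glo, 30 min, RT) taken in the same wells as the bla reporter assay. HEK293T ER-beta-UAS-bla cells in 2% charcoal-stripped FBS were exposed to compounds with 1nM E2 for 16 hr at 37C.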

[17] = target: Estrogen receptor (Homo sapiens) (UniProt P03372); experiment: qHTS assay to identify small molecule agonists of the estrogen receptor alpha (ER-alpha) signaling pathway in the presence of an antagonist (AID 1259383; calls by dose curve; also: top concentration of the series differs between compounds; nearly all actives have a fitted effect of over 15% in size)
Method in brief: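 Luciferase luminescence (ONE-Glo, 30min at room temperature) measured in VM7Luc4E2 cells after 22hr compound exposure at 15 concentrations, with 10.0nM ICI-182,780 final present; cells express endogenous ER-alpha and carry four EREs upstream of luciferase.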

[18] = qHTS assay to identify small molecule agonists or antagonists of the thyroid stimulating hormone receptor (TSHR) signaling pathway - wild type cell line counter screen (AID 1259384; calls by dose curve)
Method in brief: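 Wild-type Hek293 cells, 800/well, 18 h at 37C, then compound with Ro20-1724 for 30 min RT. cAMP by HTRF (cAMP-d2/anti-cAMP cryptate), 1 h RT, fluorescence read. 15 concentrations, triplicates.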

[19] = qHTS assay to identify small molecule antagonists of the estrogen receptor alpha (ER-alpha) signaling pathway using the BG1 cell line in the presence of 0.1 nM 17-beta-estradiol - cell viability counter screen (AID 1259241); also: nearly all actives have a fitted effect of over 40% in size
Method in brief: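 VM7Luc4E2 cells (endogenous ER-alpha, 4×ERE-luciferase), hormone-starved 5 days in charcoal-stripped FBS, were treated with compounds plus 0.1 nM 17beta-estradiol for 22 hr at 37C; viability read in same wells as CellTiter-Fluor live-cell protease fluorescence.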

Measured: Potency

Cc1nc(C)c(C)nc1C
inactive: [1] | [2] | [3] | [4] | [5] | [6] | [7] | [8] | [9] | [10] | [11] | [12] | [13] | [14] | [15] | [16] | [17] | [18]

CC1(C)CC(=O)CC(C)(C)N1
inactive: [1] | [19] | [4] | [5] | [6] | [7] | [8] | [9] | [10] | [11] | [12] | [13] | [14] | [16] | [18]

CCCCCCCCCCCCCCCCC(=O)O
inactive: [1] | [19] | [3] | [5] | [6] | [7] | [8] | [9] | [10] | [11] | [12] | [13] | [14] | [15] | [16] | [18]

Cc1c(-c2cccnc2)c2ccccc2n1CCCCC(=O)O
inactive: [1] | [19] | [5] | [7] | [8] | [9] | [10] | [11] | [12] | [14] | [16] | [18]

CS(C)=O
active: [10] 68.6 µM
inactive: [1] | [19] | [5] | [6] | [7] | [8] | [9] | [13] | [14] | [16] | [18]

C=C(C)C(=O)OCCCCCCCCCCOC(=O)C(=C)C
inactive: [1] | [19] | [5] | [6] | [7] | [8] | [9] | [10] | [11] | [12] | [13] | [14] | [16] | [18]
